# KB-V1 MDR tox = kills drug-selected multidrug resistant KB-V1 cells. KB-V1 MDR cells viability, CellTiter-Glo, 72 h. Potency, µM (top dose mostly 46.1 µM), hits mostly cytotoxic. 3.4% of 400,000 active; also: % is scaled to controls: 0 for no effect and ±100 for the full control effect; nearly all actives have a fitted effect of over 60% in size
#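 KB-V1 MDR subline cells in DMEM (phenol-red free, 10% FBS) exposed to compounds in qHTS concentration series for 72 h at 37 degrees C. Viability read by CellTiter-Glo luminescence; concentration-effect curves fitted after normalization and correction.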
# SW480 rerep = DNA re-replication induction in SW480 cells. 1.8% of 340,000 active. SW480 DNA re-replication, Hoechst DNA content imaging, 48 h. Potency, µM (doses to about 46.1 µM), inactives show at the highest dose re-replication activation, most hits filed as activators; also: % of control where 0% means no effect; nearly all actives have a fitted effect of over 55% in size
#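 Per well, 250 cells were exposed to pinned compound for 48 hr. Nuclear DNA was visualised with Hoechst (40 min, 37 C) and total object intensity recorded by fluorescence scanning.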
# KB-3-1 tox = kills parental KB-3-1 adenocarcinoma cells. KB-3-1 viability, CellTiter-Glo ATP luminescence, 72 h. Potency, µM (top dose mostly 46.1 µM), hits mostly cytotoxic. 1.4% of 400,000 active; also: % is scaled to controls: 0 for no effect and ±100 for the full control effect; nearly all actives have a fitted effect of over 60% in size
#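 Viability of parental KB-3-1 cells, measured by CellTiter-Glo luminescence, followed a 72 h incubation at 37 °C with pinned compounds in phenol-red-free DMEM containing 10% FBS.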
# MCF10A rerep = inducers of DNA re-replication in MCF 10A breast cells. Potency, µM (titrated, usually from 46.1 µM), for the others: top-dose activity, positive = re-replication, usual class: activators. MCF 10A DNA re-replication, Hoechst nuclear intensity, 48 h. 2.9% of 350,000 active; also: % of control where 0% means no effect; nearly all actives have a fitted effect of over 50% in size
# ELG1 repair inh = ELG1-dependent DNA repair inhibition; AID 504467; 2.3% of 330,000 active; Potency, µM (titrated, usually from 46.1 µM), for the others: at the highest dose activity change, negative = inhibition, actives largely listed as inhibitors; HEK293T ELG1-luciferase reporter, luminescence, 16 h; DNA damage induced by 5-fluorouridine; also: % is scaled to controls: 0 for no effect and ±100 for the full control effect; nearly all actives have a fitted effect of over 55% in size
#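 Step one: seed 2,000 cells per well. Step two: pin-transfer compound or DMSO alongside 5-fluorouridine. Step three: incubate 16 hr, 37 °C, 5% CO2. Step four: add ONE-Glo, wait 30 min, read luminescence.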
# Starred values were filed as active, the others as inactive; i = inactive; ? = inconclusive; . = no result shown; ! = not active in a repeat. In the library only some 8.1% were active in any assay of this set; here they are far more common. Calls follow the shape of the dose curve; as a rule, active = well fitted curve in the direction sought with a large enough effect; inconclusive = small, poorly fitted or top-dose-only effect, or another doubt; inactive = no such curve, though single readings can be large; an effect the other way counts as inactive or inconclusive. Potency is read from the fitted curve at half-maximal effect.
SMILES,KB-V1 MDR tox,SW480 rerep,KB-3-1 tox,MCF10A rerep,ELG1 repair inh
CCOc1ccc2[nH]c(=O)c(CN(CC3COCCO3)C(=O)c3ccco3)cc2c1 (stereo not given),i,-4%,i,0%,6%
Cc1c(C(=O)NCc2ccc3c(c2)OCO3)oc2ccc(S(=O)(=O)N3CCCCC3)cc12,i,-4%,i,-10%,?
COCCNC(=O)C1(C)CCCN(C(=O)c2cc(C)on2)C1 (stereo not given),i,.,i,.,.
CCc1ccc(-c2nc(CN3CCCC(C(=O)NCCc4ccc(OC)c(OC)c4)C3)c(C)o2)cc1 (stereo not given),2.3µM*,22%,23µM*,?,?
COc1cccc(/C=C/C(=O)c2ccc3c(c2)OCO3)c1OC,23µM*,?,?,?,?
CC(C)CC1NC(=O)C(CCCN)NC(=O)C(C(C)C)NC(=O)C2CCCN2C(=O)C(Cc2ccccc2)NC(=O)C(CC(C)C)NC(=O)C(CCCN)NC(=O)C(C(C)C)NC(=O)C2CCCN2C(=O)C(Cc2ccccc2)NC1=O (stereo not given),.,-7%,.,?,.
COC(=O)[C@@]12C[C@@H](CC(=O)NCc3ccccc3)C(=O)N(Cc3ccccc3)C1=CCC(C)(C)C2,21µM*,.,?,.,.
CCc1ccccc1NC(=O)c1nn(-c2ccc(C)cc2)c(=O)c2c1c1ccccc1n2C,i,.,i,.,.
CC(C)(C)Cc1c(-c2cccc(Br)c2)nc2ccc(Br)cn12,i,.,i,.,.
O=C1c2ccccc2C2(c3ccccc3)N1CCN2C(=O)C(Cl)(Cl)Cl (stereo not given),16µM*,?,?,?,-15%
CCC(C)c1ccc(S(=O)(=O)N2CCN(C(=O)CN3C(=O)NC(C)(C4CC4)C3=O)CC2)cc1 (stereo not given),i,.,i,.,.
COc1cc(C2Sc3ccccc3NC3=C2C(=O)OC3)cc(OC)c1OC (stereo not given),i,?,23µM*,?,-10%
CC(=O)Nc1ccc(N/C=C/C(=O)c2ccc(C)o2)cc1,i,0%,i,23µM*,?
COc1ccccc1NC(=S)N/N=C/c1ccc(O)cc1,21µM*,1%,?,17%,?
COc1ccccc1N1CCN(Cc2cc(=O)oc3cc(C)ccc23)CC1,i,.,i,.,.
CSCCC(C(=O)NC1CCCC1)n1c(-c2ccccn2)nc2ccccc21 (stereo not given),?,.,i,.,.
O=C(NCc1cccc(Cl)c1)C1CCCN(c2nn3cc(-c4ccc(F)cc4)nc3s2)C1 (stereo not given),i,.,i,.,.
CCc1ccc(Nc2nc(N3CCOCC3)nc(N3CCOCC3)n2)cc1,i,8.2µM*,?,19%,?
Cc1ccccc1-c1ccc2c(c1)O[C@H](CN(C)C(=O)C1CC1)[C@@H](C)CN([C@@H](C)CO)S2(=O)=O,?,.,i,.,.
Cc1ccc(S(=O)(=O)N2CCN(Cc3cc4c(cc3Br)OCCO4)CC2)cc1,i,-7%,3.7µM*,?,-11%
O=C(NCC1CCCO1)c1csc2c1CCCCC2 (stereo not given),i,1%,i,2.6µM*,?
CC1CCCCN1CC(O)COCCC12CC3CC(CC(C3)C1)C2 (stereo not given),?,?,16µM*,5%,-22%
COc1ccc(N2CCN(CCCNC(=O)c3sc4ncccc4c3-n3cccc3)CC2)cc1,i,.,i,.,.
CN(C)CCCN(C(=O)CCc1ccccc1)c1nc2ccc(F)cc2s1,i,4%,i,1%,4%
Cc1nc2oc3c(NCc4ccccc4)ncnc3c2c2c1COC(C)(C)C2,?,-9%,i,10%,7.3µM*
COc1ccccc1-c1cn[nH]c1-c1ccc(OCc2ccccc2F)cc1O,i,?,i,7.3µM*,-16%
CCOc1ccc(-n2c(-c3ccc(Cl)cc3)c[n+]3c2SCC3)cc1,i,1%,16µM*,?,?
CCOc1ccc(CNS(=O)(=O)c2ccc3c(c2)CCCN3C(C)=O)cc1OC,i,.,i,.,.
CCC1CCCCN1c1nc(-c2ccncc2)nc2ccccc12 (stereo not given),?,?,?,23µM*,?

# Assay outcomes as filed in PubChem BioAssay.
